# In PubChem BioAssay (Tox21):
# “And” between values parts separate entries of the source, which are not always exact repeats. Equal entries are not always repeated. Records with an inconclusive call do not appear. Entries that show only a call come without a potency. Some structures have more than one record in an assay (separate samples or runs), and their calls can disagree. The source made the active and inactive calls. Unless noted, calls come from the whole dose curve.
# Legend:
# [1] = Nuclear factor erythroid 2-related factor 2/antioxidant responsive element (Nrf2/ARE) small molecule agonists: luciferase reporter gene qHTS assay in human keratinocytes (AID 1919969); note: nearly all actives have a fitted effect of over 35% in size; note: potency is the fitted concentration of half-maximal effect
# [2] = target: Gonadotropin-releasing hormone receptor (Homo sapiens) (UniProt P30968); assay: Human gonadotropin-releasing hormone receptor (GnRHR) small molecule agonists, calcium flux assay in GnRHR-HEK293 cells (AID 1920063); note: nearly all actives have a fitted effect of over 35% in size
# Chain of Gonadotropin-releasing hormone receptor (Homo sapiens) (P30968 whole entry, looked up): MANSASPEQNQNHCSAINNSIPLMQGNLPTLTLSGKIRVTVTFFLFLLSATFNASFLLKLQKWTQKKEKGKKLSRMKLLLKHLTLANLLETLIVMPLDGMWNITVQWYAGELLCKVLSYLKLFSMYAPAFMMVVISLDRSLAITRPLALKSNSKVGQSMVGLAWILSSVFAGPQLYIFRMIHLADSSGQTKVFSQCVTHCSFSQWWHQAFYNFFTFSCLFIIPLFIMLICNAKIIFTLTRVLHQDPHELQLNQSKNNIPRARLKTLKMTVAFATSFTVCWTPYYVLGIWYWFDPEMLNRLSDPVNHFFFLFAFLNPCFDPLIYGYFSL
# Summary of the method: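 Stable human GnRHR HEK293 line. 18 h plating, then calcium dye for 1 h at 37 C. Agonist-mode compound addition from DMSO stocks; fluorescence monitored 3 min.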
# [3] = target: KiSS-1 receptor (Homo sapiens) (UniProt Q969F8); assay: Human kisspeptin (KISS1R) small molecule agonists, calcium flux assay in KISS1R-HEK293 cells (AID 1920064; active = well fitted activation curve with a large enough effect in the repeat runs)
# Chain of KiSS-1 receptor (Homo sapiens) (Q969F8 whole entry, looked up): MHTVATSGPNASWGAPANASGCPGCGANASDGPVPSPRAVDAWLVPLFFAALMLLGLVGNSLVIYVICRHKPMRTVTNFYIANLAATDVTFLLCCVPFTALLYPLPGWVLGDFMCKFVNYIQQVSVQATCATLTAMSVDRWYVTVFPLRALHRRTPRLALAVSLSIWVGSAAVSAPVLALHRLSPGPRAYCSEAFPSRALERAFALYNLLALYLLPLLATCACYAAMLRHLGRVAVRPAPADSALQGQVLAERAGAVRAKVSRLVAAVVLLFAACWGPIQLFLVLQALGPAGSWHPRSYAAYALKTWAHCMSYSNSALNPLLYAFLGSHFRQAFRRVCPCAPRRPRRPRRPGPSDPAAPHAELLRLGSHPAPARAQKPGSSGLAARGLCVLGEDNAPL
# Summary of the method: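 After overnight (18 h) culture at 37 C/5% CO2, human KISS1R-HEK293 cells received calcium dye for 1 h, then test compound; emission at 540 nm (excitation 480 nm) was tracked for 3 min.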
# [4] = G protein-coupled receptor (GPCR) small molecule agonists, calcium flux assay: HEK293 wild type cell line counter screen (AID 1920065)
# Summary of the method: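 Following 18 h incubation at 37 C/5% CO2, plates got calcium dye for 1 h; compounds, ATP or DMSO were then pinned in and fluorescence followed kinetically (480/540 nm).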
# [5] = p53 small molecule agonists, cell-based qHTS assay with human liver microsomes (AID 1963577);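 note: p53 response element beta-lactamase reporter cells with liver microsomes plus NADPH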
# Summary of the method: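 In this qHTS, p53 response-element beta-lactamase cells receive test compound together with a microsome/NADPH activating system (0.5 mg/mL final each) and are incubated 16 h at 37 C before LiveBLAzer fluorescence detection.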
# [6] = p53 small molecule agonists, cell-based qHTS assay with rat liver microsomes (AID 1963578); note: potency is the fitted concentration of half-maximal effect
# Summary of the method: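 Agonist mode in p53RE-bla reporter cells, with compounds co-incubated 16 h at 37 C alongside 0.5 mg/mL rat liver microsomes and 0.5 mg/mL NADPH (final), followed by a 2 h LiveBLAzer detection step.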
# [7] = p53 small molecule agonists, cell-based qHTS assay with human liver microsomes: qHTS cell viability counter screen (AID 1963579); note: nearly all actives have a fitted effect of over 45% in size; note: potency is the fitted concentration of half-maximal effect
# Summary of the method: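 Metabolically activated exposure: compounds, human liver microsomes and NADPH (0.5 mg/mL final apiece) were added to p53RE-bla cells seeded 5 h earlier, left 16 h at 37 C, and then assessed for viability by CellTiter-Glo luminescence.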
# [8] = p53 small molecule agonists, cell-based qHTS assay with rat liver microsomes: qHTS cell viability counter screen (AID 1963580); note: nearly all actives have a fitted effect of over 45% in size; note: potency is the fitted concentration of half-maximal effect
# Summary of the method: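 Cytotoxicity counter screen: intracellular ATP measured by CellTiter-Glo luminescence in the same wells as the beta-lactamase reporter read, on HCT-116 p53RE-bla cells exposed 16 h at 37 C to compounds with rat liver microsomes and NADPH, each 0.5 mg/mL final.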
# [9] = p53 small molecule agonists, cell-based qHTS assay: qHTS cell viability counter screen (AID 1963581); note: nearly all actives have a fitted effect of over 45% in size; note: potency is the fitted concentration of half-maximal effect
# Summary of the method: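 qHTS counter screen: 16 h compound exposure at 37 C of p53RE-bla HCT-116 cells (4,000 per well, seeded 5 h prior), cell viability by ATP luminescence.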
# [10] = p53 small molecule agonists, cell-based qHTS assay (AID 1963582; active = well fitted activation curve with a large enough effect in the signal ratio in the repeat runs, not every such curve was filed as active; the % refers to the signal ratio)
# Summary of the method: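 Measured: fluorescence from cleaved LiveBLAzer substrate. System: p53RE-bla cells, 16 h compound treatment at 37 C, 2 h substrate step at room temperature.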
# [11] = target: 5-hydroxytryptamine receptor 2A (Homo sapiens) (UniProt P28223); assay: 5-hydroxytryptamine receptor 2A (HTR2A) small molecule antagonists, cell-based qHTS assay (AID 1963586); note: nearly all actives have a fitted effect of over 45% in size
# Chain of 5-hydroxytryptamine receptor 2A (Homo sapiens) (P28223 whole entry, looked up): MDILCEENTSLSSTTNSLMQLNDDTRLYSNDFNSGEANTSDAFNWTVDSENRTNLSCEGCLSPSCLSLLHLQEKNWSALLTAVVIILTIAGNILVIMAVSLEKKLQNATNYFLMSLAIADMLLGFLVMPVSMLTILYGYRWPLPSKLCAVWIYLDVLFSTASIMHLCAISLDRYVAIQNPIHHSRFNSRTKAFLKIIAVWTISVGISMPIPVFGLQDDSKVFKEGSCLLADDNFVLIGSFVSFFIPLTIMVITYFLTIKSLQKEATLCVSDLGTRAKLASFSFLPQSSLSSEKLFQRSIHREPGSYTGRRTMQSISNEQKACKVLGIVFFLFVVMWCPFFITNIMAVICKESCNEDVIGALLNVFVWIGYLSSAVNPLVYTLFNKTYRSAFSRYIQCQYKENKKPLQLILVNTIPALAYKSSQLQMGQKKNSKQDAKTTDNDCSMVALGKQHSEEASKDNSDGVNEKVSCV
# Summary of the method: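 CHO cells stably expressing human HTR2A were plated for 18 h at 37 C, then loaded with calcium dye for 1 h. Compounds were preincubated 5 min at room temperature before DOI (4 nM solution) was added. Kinetic fluorescence was read for 3 min.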
# [12] = target: 5-hydroxytryptamine receptor 2A (Homo sapiens) (UniProt P28223); assay: 5-hydroxytryptamine receptor 2A (HTR2A) small molecule agonists, cell-based qHTS assay (AID 1963587); note: nearly all actives have a fitted effect of over 30% in size; note: potency is the fitted concentration of half-maximal effect
# Summary of the method: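 CHO cells stably expressing human HTR2A, plated 18 h, loaded with calcium dye 1 h at 37 C. Agonist mode: compounds added and intracellular calcium fluorescence recorded kinetically for 2 min at 1 sec intervals.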
# [13] = target: Muscarinic acetylcholine receptor M1 (Homo sapiens) (UniProt P11229); assay: Cholinergic receptor muscarinic 1 (CHRM1) small molecule antagonists, cell-based qHTS assay (AID 1963588); note: nearly all actives have a fitted effect of over 40% in size
# Chain of Muscarinic acetylcholine receptor M1 (Homo sapiens) (P11229 whole entry, looked up): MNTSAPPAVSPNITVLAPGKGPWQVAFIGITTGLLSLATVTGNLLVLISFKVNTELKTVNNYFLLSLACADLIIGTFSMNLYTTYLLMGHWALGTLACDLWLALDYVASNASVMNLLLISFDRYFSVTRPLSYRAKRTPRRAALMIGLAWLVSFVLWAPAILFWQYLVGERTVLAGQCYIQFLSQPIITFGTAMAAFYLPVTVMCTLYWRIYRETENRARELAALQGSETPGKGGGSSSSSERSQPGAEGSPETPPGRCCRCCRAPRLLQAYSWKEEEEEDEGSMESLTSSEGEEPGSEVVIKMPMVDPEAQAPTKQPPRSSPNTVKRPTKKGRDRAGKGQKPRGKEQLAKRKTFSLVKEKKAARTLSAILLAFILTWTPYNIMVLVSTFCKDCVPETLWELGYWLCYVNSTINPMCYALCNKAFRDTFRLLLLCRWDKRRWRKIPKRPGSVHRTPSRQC
# Summary of the method: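 Compounds were tested at 15 concentrations in three independent runs. Dye-loaded CHRM1-CHO cells were exposed 5 min at room temperature before stimulation by acetylcholine added at 50nM. Intracellular calcium was read kinetically on FDSS for 3 min.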
# [14] = target: Muscarinic acetylcholine receptor M1 (Homo sapiens) (UniProt P11229); assay: Cholinergic receptor muscarinic 1 (CHRM1) small molecule agonists, cell-based qHTS assay (AID 1963589); note: nearly all actives have a fitted effect of over 35% in size
# Summary of the method: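 Kinetic fluorescence (1 s intervals) of calcium-sensitive dye in human M1 CHO cells after compound addition; cells pre-incubated 18 h at 37 C/5% CO2 and dye-loaded 1 h.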
# [15] = cAMP Responsive Elements (CRE) small molecule agonists, cell-based qHTS assay (AID 1963590)
# Summary of the method: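 Test agents in DMSO were incubated 3 h at 37 C/5% CO2 with CRE-bla HEK 293T cells seeded 18 h earlier; LiveBLAzer B/G FRET substrate was added and read after 2 h at room temperature.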
# [16] = cAMP Responsive Elements (CRE) small molecule antagonists, cell-based qHTS assay (AID 1963591; active = well fitted inhibition curve with a large enough effect in the signal ratio in the repeat runs, not every such curve was filed as active; the % refers to the signal ratio; note: potency is the fitted concentration of half-maximal effect)
# Summary of the method: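 Reporter line CRE-bla HEK 293T in dialyzed-FBS DMEM; cells preincubated 18 h, treated 3 h with compound plus NKH477 (0.25 uM final); LiveBLAzer FRET, 2 h RT.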
# [17] = target: Beta-2 adrenergic receptor (Homo sapiens) (UniProt P07550); assay: Adrenergic beta2 receptor (ADRB2) small molecule antagonists, cell-based qHTS assay (AID 1963592); note: series mostly up to about 92 µM; nearly all actives have a fitted effect of over 50% in size
# Chain of Beta-2 adrenergic receptor (Homo sapiens) (P07550 whole entry, looked up): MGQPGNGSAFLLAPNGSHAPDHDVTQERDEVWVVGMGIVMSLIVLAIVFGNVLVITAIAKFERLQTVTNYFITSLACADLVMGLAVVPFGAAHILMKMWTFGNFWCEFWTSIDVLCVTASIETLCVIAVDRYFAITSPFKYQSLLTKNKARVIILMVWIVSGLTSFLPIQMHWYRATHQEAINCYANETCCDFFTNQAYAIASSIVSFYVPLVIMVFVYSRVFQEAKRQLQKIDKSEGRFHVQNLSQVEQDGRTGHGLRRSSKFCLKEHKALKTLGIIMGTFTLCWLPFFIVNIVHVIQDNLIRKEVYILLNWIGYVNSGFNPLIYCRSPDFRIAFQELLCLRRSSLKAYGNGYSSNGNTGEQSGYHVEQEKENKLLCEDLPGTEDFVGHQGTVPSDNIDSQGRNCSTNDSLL
# Summary of the method: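 Assay format: CHO-ADRB2 cells, 18-20hr seeding at 37C/5% CO2, then compound plus 1nM isoproterenol agonist mix for 0.5hr RT. Homogeneous time-resolved fluorescence cAMP detection after 1hr, expressed as 665/615 nm ratio.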
# [18] = target: Beta-2 adrenergic receptor (Homo sapiens) (UniProt P07550); assay: Adrenergic beta2 receptor (ADRB2) small molecule agonists, cell-based qHTS assay (AID 1963593);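 note: CHO cells stably overexpressing human ADRB2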
# Summary of the method: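 CHO cells stably over-expressing ADRB2 were plated overnight at 37C, then dosed with compounds plus a stimulation mix containing 100uM IBMX and 25uM Ro-20-1724 for 0.5hr at room temperature. cAMP was measured by HTRF competition, 1hr.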
# [19] = target: D(2) dopamine receptor (Homo sapiens) (UniProt P14416); assay: Dopamine D2 receptor (DRD2) small molecule agonists, cell-based qHTS assay (AID 1963594); note: nearly all actives have a fitted effect of over 35% in size
# Chain of D(2) dopamine receptor (Homo sapiens) (P14416 whole entry, looked up): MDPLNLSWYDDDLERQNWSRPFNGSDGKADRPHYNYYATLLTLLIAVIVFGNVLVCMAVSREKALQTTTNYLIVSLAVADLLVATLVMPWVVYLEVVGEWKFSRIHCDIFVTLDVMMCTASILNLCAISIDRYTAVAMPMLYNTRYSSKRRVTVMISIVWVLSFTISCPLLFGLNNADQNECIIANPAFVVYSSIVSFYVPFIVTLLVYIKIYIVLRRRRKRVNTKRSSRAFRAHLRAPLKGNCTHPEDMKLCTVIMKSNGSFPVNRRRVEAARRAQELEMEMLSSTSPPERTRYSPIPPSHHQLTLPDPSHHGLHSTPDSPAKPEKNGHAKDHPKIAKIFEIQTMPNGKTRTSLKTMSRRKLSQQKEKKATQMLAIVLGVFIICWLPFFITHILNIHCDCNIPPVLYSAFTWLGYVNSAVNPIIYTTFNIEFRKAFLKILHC
# Summary of the method: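 HEK293 cells stably expressing human DRD2, pre-treated with PDE inhibitor Ro20-1724 (0.1 mM final) and compound 10 min at room temperature, then stimulated with NKH477 (200nM […]) for 30 min. cAMP read by HTRF (665/620 nm).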
# [20] = target: D(2) dopamine receptor (Homo sapiens) (UniProt P14416); assay: Dopamine D2 receptor (DRD2) small molecule antagonists, cell-based qHTS assay (AID 1963595; active = well fitted inhibition curve with a large enough effect in the signal ratio in the repeat runs, with a control signal flat; the % refers to the signal ratio)
# Summary of the method: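 Human DRD2 antagonist qHTS measuring cAMP by HTRF. The cells are exposed to compound for 10 min, then to NKH477 (200 nM) and quinpirole (12 nM) for 30 min at RT, with Ro20-1724 (0.1 mM) present throughout.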
SMILES,Potency [1],Potency [2],Potency [3],Potency [4],Potency [5],Potency [6],Potency [7],Potency [8],Potency [9],Potency [10],Potency [11],Potency [12],Potency [13],Potency [14],Potency [15],Potency [16],Potency [17],Potency [18],Potency [19],Potency [20]
CCCCC/C=C\C/C=C\CCCCCCCC(=O)OC,27 µM (active) and 68.6 µM (active),inactive,inactive,inactive,inactive,inactive,inactive and 51.3 µM (active),inactive,inactive,inactive,inactive,inactive,inactive,inactive,inactive,inactive,inactive,inactive,inactive,inactive
O=c1c(O)c(-c2ccc(O)cc2)oc2cc(O)cc(O)c12,17.2 µM (active) and inactive,inactive,inactive,inactive,inactive,inactive,inactive,inactive,inactive,inactive,inactive,inactive,inactive,inactive,–,–,inactive,–,inactive,inactive
Cc1cc(=O)oc2cc(O)ccc12,inactive,inactive,inactive,inactive,inactive,36.3 µM (active) and 22.9 µM (active),inactive,inactive,inactive,–,inactive,inactive,inactive,inactive,inactive,–,inactive,inactive,inactive,inactive
Cc1cc(C)c(C)cc1C,inactive,inactive,inactive,inactive,inactive,inactive,inactive,inactive,inactive,inactive,inactive,inactive,–,inactive,inactive,inactive,inactive,inactive,inactive,inactive
OCCc1ccccc1,inactive,inactive,inactive,inactive,inactive,inactive,inactive,inactive,–,inactive,inactive,inactive,inactive,inactive,inactive,inactive,–,–,inactive,–
C[C@@H](O)[C@H]1C(=O)N2C(C(=O)O)=C(S[C@@H]3CN[C@H](C(=O)N(C)C)C3)[C@H](C)[C@H]12,inactive,inactive,inactive,inactive,inactive,inactive,inactive,inactive,inactive,inactive,–,–,–,–,inactive,inactive,inactive,inactive,–,inactive
COC(=O)CCCCC(=O)OC,inactive,inactive,inactive,inactive,inactive,inactive,inactive,inactive,inactive,inactive,inactive,inactive,inactive,inactive,inactive,inactive,inactive,–,inactive,inactive
O=C(Cl)c1c(Cl)c(Cl)c(C(=O)Cl)c(Cl)c1Cl,inactive,inactive,inactive,inactive,inactive,inactive,inactive,inactive,inactive,inactive,inactive,inactive,–,inactive,–,inactive,inactive,inactive,inactive,inactive
OC[C@@H](O)[C@@H](O)[C@H](O)[C@@H](O)CO,inactive,inactive,inactive,inactive,inactive,inactive,inactive,inactive,inactive,inactive,–,–,–,–,inactive,inactive,inactive,inactive,inactive,inactive
CC(O)COc1ccccc1 (stereo unspecified),inactive,inactive,inactive,inactive,inactive,inactive,inactive,inactive,–,inactive,inactive,inactive,–,inactive,inactive,inactive,inactive,inactive,–,inactive
CCCCCCCCCCCCOC(=O)c1cc(O)c(O)c(O)c1,inactive,inactive,inactive,inactive,inactive,inactive,45.8 µM (active),40.6 µM (active),40.6 µM (active) and 40.8 µM (active),–,inactive,10.9 µM (active) and inactive,inactive,inactive,inactive,21.6 µM (active) and 45.2 µM (active),inactive,inactive,inactive,–
O=Cc1ccccc1O,inactive,inactive,inactive,inactive,inactive,inactive,inactive,inactive,inactive,inactive,inactive,inactive,inactive,inactive,inactive,inactive,inactive,inactive,inactive,inactive
O=C(O)c1ccc(C(=O)O)cc1,inactive,inactive,inactive,inactive,inactive,inactive,–,inactive,inactive,inactive,inactive,inactive,inactive,inactive,inactive,inactive,inactive,inactive,inactive,inactive
Cc1ccccc1C=O,inactive,inactive,inactive,inactive,inactive,inactive,inactive,–,inactive,inactive,inactive,inactive,inactive,inactive,inactive,inactive,inactive,inactive,inactive,–
CCOCCOCCO,inactive,inactive,inactive,inactive,inactive,inactive,inactive,inactive,inactive,inactive,inactive,inactive,–,inactive,inactive,inactive,–,–,inactive,–
CN1C(C(=O)Nc2ccccn2)=C(O)c2ccccc2S1(=O)=O,inactive,inactive,inactive,inactive,inactive,inactive,inactive,inactive,inactive,inactive,–,–,–,–,inactive,inactive,inactive,–,inactive,inactive
